Results from PubChem BioAssay (Tox21).
Activity calls are given as the source filed them. Calls come from the whole dose curve; as a rule, active = well fitted activation curve with a large enough effect in the repeat runs; inconclusive = weak or mixed curves; inactive = flat fitted curve, though single readings scatter.

experiment: A CellTox Green Cytotoxicity Assay to monitor cytotoxicity in HEK293 cells - 0 hour (AID 1224869); details: CellTox Green fluorescence; series mostly up to 76.8 µM; note: nearly all actives have a fitted effect of over 50% in size
From the text: National Center for Advancing Translational Sciences [NCATS]
NIH Chemical Genomics Center [NCGC]
U.S. Environmental Protection Agency [EPA]
National Institutes of Environmental Health Sciences [NIEHS]
National Toxicology Program [NTP]
Cell-based models are critical for drug discovery. Determining the natural cytotoxic effects resulting from test compounds is an essential research activity. A CellTox Green Cytotoxicity Assay to monitor cytotoxicity in real time of continues cell culture during 40 hours of the compound treatment was used to screen Tox21 10K library compounds in Hek293 cells. CellTox Green Cytotoxicity Assay is a nonlytic, homogeneous, biofluorescent method to measure cytotoxicity in cell culture after experimental manipulation. The assay system uses a proprietary asymmetric cyanine dye that is excluded from viable cells but preferentially stains the dead cell's DNA. […] Viable cells produce no appreciable increases in fluorescence. Therefore, the fluorescence signal produced by the binding interaction with dead cell DNA is proportional to cytotoxicity.
The mixture of Hek293 cell suspension and reagents were dispensed at 600cells/6 ul/well in 1536-well tissue culture treated black solid bottom plates using a Multidrop dispenser. After the assay plates were incubated at a 37 C/5% CO2 incubator for 5 hours, 23 nL of compounds dissolved in DMSO, positive and negative controls was transferred to the assay plate by a pintool work station. The plates were incubated at 37 C for 40 hours. The fluorescence intensity were measured at 0h, 8h, 16h, 24h, 32h and 40h time points using ViewLux plate reader during compound treatment.

SMILES | outcome
O=C(O)CCCCCCCCC(=O)O | inactive
CCCCCCCCCCO | inactive
Nc1ccc(Cl)c(N)c1 | inactive
Cc1ccc([N+](=O)[O-])cc1S(=O)(=O)O | inactive
CN1C(=O)CC[C@H]1c1cccnc1 | inactive
OCc1cccc(Oc2ccccc2)c1 | inactive
OCc1ccccc1 | inactive
CCOC(=O)n1ccn(C)c1=S | inactive
CC(=O)OCCOC(C)=O | inactive
CC(C)c1cccc(C(C)C)c1 | inactive
CC(C)OP(=O)(CP(=O)(OC(C)C)OC(C)C)OC(C)C | inactive
CCO[Si](CCCN)(OCC)OCC | inactive
CCOCCOCCOCCO | inactive
NC(=S)NNC(N)=S | inactive
O=C(O)c1ccc(C(=O)O)c(C(=O)O)c1 | inactive
CC(C)(Oc1ccc(CCNC(=O)c2ccc(Cl)cc2)cc1)C(=O)O | inactive
CC(=O)Oc1ccc(C)cc1 | inactive
CCCCCCCCCCCCCCCCO | inactive
COc1ccc(C)cc1N | inactive
C=C(C)[C@H]1CC=C(C)C(=O)C1 | inactive

SMILES | outcome
CC(=O)CC(C)(C)O | inactive
CN(C)c1ccc(O)c2c1C[C@H]1C[C@H]3[C@H](N(C)C)C(=O)C(C(N)=O)=C(O)[C@@]3(O)C(=O)C1=C2O | inactive
CC(C)CC(=O)CC(C)CC(C)C (stereo not given) | inactive
COc1ccc([N+](=O)[O-])cc1N | inactive
C=C(C)C(=O)OCC(C)C | inactive
CCCOC(=O)c1ccccc1 | inactive
NCCN1CCNCC1 | inactive
C=CCc1ccc(OC)c(OC)c1 | inactive
CC(C)CCCCCCCOC(=O)CCCCC(=O)OCCCCCCCC(C)C | inactive
CC(C)(C)c1cc(Cc2cc(C(C)(C)C)c(O)c(C(C)(C)C)c2)cc(C(C)(C)C)c1O | inactive
CN/C(=C\[N+](=O)[O-])NCCSCc1csc(CN(C)C)n1 | inactive
CC(=O)OCc1ccco1 | inactive
CNC(=O)Oc1ccc2c(c1)[C@]1(C)CCN(C)[C@@H]1N2C | inactive
Brc1ccc(Br)c(Br)c1 | inactive
C[C@]12CC[C@@H]3c4ccc(O)cc4CC[C@H]3[C@@H]1C[C@@H](O)[C@@H]2O | inactive
O=[N+]([O-])c1ccc2nc[nH]c2c1 | inactive
Clc1ccccn1 | inactive
CCc1ccccc1CC | inactive
CCCCCCC=O | inactive
O=C(O)c1ccc(S(=O)(=O)N(Cl)Cl)cc1 | inactive
